Compound activity deposited in PubChem by The Scripps Research Institute Molecular Screening Center.
Compounds with a hit are over-represented: about 3.2% of the library has one in this group of screens.
sPLA2-III inh: Blocks human group III sPLA2 activity; QFRET BODIPY PC-A2 liposome hydrolysis, fluorescence; inhibition, % at 12.2 µM; 370,000 compounds, 0.56% hits;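 active means inhibition above mean plus 3 SD of compounds lying within the high and low control bounds, cut at about 19% in these data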;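 further: 0% = median of test compound wells and 100% = no enzyme DMSO wells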
Target sequence (Q9NZ20 whole entry, looked up): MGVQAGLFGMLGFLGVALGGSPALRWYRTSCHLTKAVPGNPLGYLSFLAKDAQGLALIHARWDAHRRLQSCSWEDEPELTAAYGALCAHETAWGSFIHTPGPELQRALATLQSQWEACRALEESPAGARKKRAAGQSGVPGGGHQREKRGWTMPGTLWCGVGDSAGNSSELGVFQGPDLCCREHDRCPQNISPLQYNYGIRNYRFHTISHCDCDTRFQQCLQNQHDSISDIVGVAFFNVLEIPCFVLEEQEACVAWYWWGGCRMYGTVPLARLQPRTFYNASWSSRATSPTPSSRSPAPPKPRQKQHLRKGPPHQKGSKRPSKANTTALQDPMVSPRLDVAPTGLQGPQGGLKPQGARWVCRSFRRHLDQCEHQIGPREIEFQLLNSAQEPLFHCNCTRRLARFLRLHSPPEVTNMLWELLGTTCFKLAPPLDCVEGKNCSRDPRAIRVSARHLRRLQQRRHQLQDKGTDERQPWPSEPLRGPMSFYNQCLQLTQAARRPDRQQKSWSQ
rCAG binder: r(CAG) repeat RNA binding. 370,000 compounds, 1.3% hits. TO-PRO-1 dye displacement fluorescence. inhibition, % at 3 µM. AID 651821;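 active means inhibition above the plate cutoff, the mean of all test compounds on that plate plus 3 SD, cut at about 35% in these data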;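 further: 0% = DMSO alone and 100% = 100 µM mitoxantrone as full dye displacement; higher means more dye released from RNA so lower well fluorescence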
MsrA act: activates bovine MsrA enzyme; purified bovine MsrA, absorbance read-out; activation, % at 10.6 µM; 360,000 compounds, 0.3% hits; in the data active means activation above about 7.5%;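 further: 0% = vehicle and 100% = reference activator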
PG9 Ab binder: PG9 antibody binding by small molecule; TR-FRET gp120-PG9 antibody binding; inhibition, % at 6.7 µM; 360,000 compounds, 0.43% hits; in the data active means inhibition above about 8.5%
MsrA inhibitor: bovine MsrA inhibition; purified bovine MsrA, absorbance read-out; inhibition, % at 15.5 µM; 360,000 compounds, 0.75% hits; in the data active means inhibition above about 4.5%;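 further: 0% = vehicle wells with enzyme and 100% = reference inhibitor wells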
MsrA act confirm: confirmation of bovine methionine sulfoxide reductase A activators; AID 602270; activation, % at 10.6 µM; purified bovine MsrA, absorbance read-out; shares compounds with MsrA act; 1,000 compounds, 12% hits; in the data active means activation above about 4%;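 further: enzyme coupled to thioredoxin and thioredoxin reductase with NADPH; 0% = vehicle wells and 100% = reference activator wells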
Starred values were filed as active, the others as inactive; i = inactive; . = no result given.

SMILES	sPLA2-III inh	rCAG binder	MsrA act	PG9 Ab binder	MsrA inhibitor	MsrA act confirm
CC(C)(C)NC(=O)/C=C/c1ccc(C(F)(F)F)cc1	-3	-7	8.2*	-2	0	-1
O=C(Nc1ccc2c(c1)OCCO2)c1cncc(Br)c1	7	-1	9.2*	1	0	0
COC(=O)C1CN(CCO)CCS(=O)(=O)N1Cc1cccc(Cl)c1 (centres undefined)	3	0	.	.	.	.
Fc1ccc(NC(=S)Nc2ccc(Cl)cc2)cc1	6	1	-13	-4	0	.
Cc1cccc(N2C(=O)C3CCCN3C2=S)c1 (centres undefined)	-48	2	-10	0	-1	.
O=C(O)C(CO)N=Cc1c(O)c2ccccc2oc1=O (centres undefined)	-9	12	-9	-2	4.6*	.
Cn1nc(C(=O)OCC(=O)Nc2cc(Cl)ccc2C#N)c2ccccc2c1=O	-1	2	10*	-1	0	-3
CCOC(=O)C(Cc1c[nH]c2ccc([N+](=O)[O-])cc12)(NC(C)=O)C(=O)OCC	-6	0	-3	-2	2	.
O=C(CSc1nc2sc3c(c2c(=O)n1-c1ccc(Cl)cc1)CCCC3)c1ccccc1Cl	1	11	.	.	.	.
COc1ccc2c(c1)CCCN2C(=O)C1CCCN(S(=O)(=O)c2ccc(Cl)s2)C1 (centres undefined)	-8	1	.	.	.	.
O=C(C[C@H]1C[C@@H]2c3cc(NS(=O)(=O)c4ccccc4)ccc3O[C@@H]2[C@H](CO)O1)N1CCOCC1	18	3	14*	0	1	-6
COc1ccc(C(C)(O)c2nc(-c3cccc(C(F)(F)F)c3)cs2)cc1 (centres undefined)	-13	4	9.8*	-3	1	2
CC(=O)Nc1ccc(C(=O)OCC(=O)c2cccc([N+](=O)[O-])c2)cc1	-25	6	8.4*	0	-1	-1
Nc1ccc(CC(N)c2csc(Nc3cc(Oc4ccccc4)ncn3)n2)cc1 (centres undefined)	15	11	-2	-2	0	.
CC(C)(C)c1ccc(NC(=O)COC(=O)c2ccc([N+](=O)[O-])s2)cc1	0	4	10*	-2	0	4.3*
COc1ccc([C@H]2OC(=O)C[C@H]2C(=O)N2CCCCC2)cc1OC	15	-1	.	.	.	.
CC(C)N(C(=O)CSc1ncnc2sc(-c3ccccc3)cc12)C(C)C	-4	4	9.1*	0	0	0
CN(C)c1ccc2nc3ccc(=[N+](C)C)cc-3sc2c1	4	33	23*	-115	8.2*	7.9*
COc1cc(C(=O)NCc2ccccc2)cc(Br)c1OC	4	2	10*	-2	0	-1
CCCCCc1c(C)nc(Nc2ccc(F)cc2)[nH]c1=O	-2	15	9.8*	1	-1	1
COc1ccc(Cc2nnc(NC(=O)Nc3ccccc3F)s2)cc1OC	-7	4	11*	-1	-1	-1
CCOC(=O)CC[C@H](NC(=O)[C@@H]1CC=C[C@@H]2CCN(Cc3ccc(Cl)cc3)C(=O)[C@@H]21)C(=O)OCC	2	.	.	.	.	.
COC(=O)c1ccc(C(C(=O)NC2CCCCC2)N(C(=O)Cc2cccs2)C2CC2)cc1 (centres undefined)	9	-1	7.9*	-1	0	-1
OC[C@@H]1CN(Cc2ccc3c(c2)OCO3)C[C@H](n2cnc3c(N4CCOCC4)ncnc32)O1	15	-1	7.8*	1	1	0
Cc1cc2nc3ccc(=[N+](C)C)cc-3sc2cc1N	.	.	19*	.	.	.
SMILES	sPLA2-III inh	rCAG binder	MsrA act	PG9 Ab binder	MsrA inhibitor	MsrA act confirm
CCc1ccc2c(c1)c1nc(C)sc1n2CC	8	1	26*	0	0	-4
CN=C1S/C(=C/c2cc(C)n(Cc3ccccc3)c2C)C(=O)N1C	2	.	.	.	.	.
O=C(N=Nc1c(O)[nH]c2ccc([N+](=O)[O-])cc12)c1ccccc1[N+](=O)[O-]	-7	17	-2	0	2	.
O=c1cc(CSc2ccccc2)[nH]c(=S)[nH]1	1	-1	11*	-1	1	4
Oc1c(N=Nc2ccc(F)cc2)ccc2ccccc12	5	4	-1	-1	2	.
Cc1ccccc1Nc1n[nH]c(=S)s1	15	2	11*	-1	0	1
COc1cc(Nc2ccc(C(=O)O)cc2[N+](=O)[O-])cc(OC)c1	9	6	9.7*	-2	2	8.1*
c1ccn(-c2ccc(N3CCOCC3)cc2)c1	0	-1	10*	-1	-1	-1
COc1ccc(/C=C/S(=O)(=O)NC2CCCC2)c(CNC(=O)OC(C)(C)C)c1	-6	2	.	.	.	.
Cc1ccc(C2CCC3(CCC(=O)N3CCO)CC2)cc1 (centres undefined)	4	-3	.	.	.	.
COc1ccc(/C=N/NC(=O)c2cccnc2)cc1CN1CCc2cc(OC)c(OC)cc2C1C (centres undefined)	1	0	16*	1	3	-2
N#Cc1cc2c(nc1SCC(=O)O)CCCCC2	0	1	-2	-1	-1	.
COc1cc(/C=N/NC(=O)c2cccc([N+](=O)[O-])c2)ccc1OCc1ccc(C)cc1	1	-2	8.3*	1	-1	-1
COc1ccc(/C(C)=N/NC(=O)CNC(=O)c2ccco2)c(OC)c1	3	0	8.6*	-1	-1	-3
CCN(CC)c1ccc(-c2sc(Nc3ccccc3)n[n+]2-c2ccc(F)cc2)cc1	7	-21	17*	6	3	4.0*
CC(=O)N1CCc2cc(N=NC3=C(O)CCCC3=O)ccc21	5	-8	8.7*	-8	2	-1
O=C(Nc1nccs1)c1c(O)c2c([nH]c1=O)CCCC2	-6	-2	1	-3	0	.
COc1cc(-n2c(C)nc3cc(C(=O)N4CCCCC4)ccc32)cc(OC)c1OC	-6	0	.	.	.	.
O=C(Nc1nc2ncccn2c1-c1ccc(F)c(F)c1)c1ccc(F)cc1	0	1	.	.	.	.
COc1ccc(C2=C(c3ccccc3)OC(OC)c3cc(F)ccc32)cn1 (centres undefined)	-3	5	-7	-1	2	.
O=C(C[C@H]1CC[C@@H](NC(=O)Cc2cccnc2)[C@@H](CO)O1)NCc1ccc2c(c1)OCO2	1	3	.	-2	0	.
C=CCNC(=O)c1nc2ccccc2s1	5	1	9.6*	0	-1	-1
O=[N+]([O-])c1ccc(N/N=C/c2ccccc2O)cc1	-7	27	-4	0	1	.
Cc1ccc(-n2sc3ccccc3c2=O)cc1	-5	0	13*	0	0	2
Cc1cc(N2CCNC[C@H]2C)ccc1N1C[C@@H](C)O[C@@H](C)C1	-2	3	.	-3	0	.
